Only a selection was taken, and hits are over-represented in it overall.
Lassa entry inh – Lassa virus entry inhibition. Lassa virus pseudotype entry inhibition, cell reporter. Potency, µM (doses to about 37.9 µM), most hits filed as inhibitors. 300,000 tested, 1.2% active. AID 540256; calls by dose curve; tested in HEK293 cells; note: nearly all actives have a fitted effect of over 50% in size
Marburg entry inh – Marburg virus entry inhibition; Potency, µM (highest dose often 37.8 µM), actives largely listed as inhibitors; Marburg virus pseudotyped entry inhibition, cell reporter; 300,000 tested, 1.8% active; calls by dose curve; tested in HEK293 cells
Shiga inhibitor – Shiga toxin inhibition | Vero cells, Shiga toxin protein synthesis inhibition reporter | inhibition, % at 38.7 µM | 290,000 tested, 9.2% active | AID 2315; in the data active = inhibition mostly above about 28%, no sharp cut-off; inactive = mostly below about 43%
CHX counter – counter-screen hit for Shiga toxin inhibitors, cycloheximide; cell reporter, cycloheximide protein synthesis inhibition counterscreen; max response, %; 300,000 tested, 12% active; AID 2314; in the data active = max response mostly above about 13%, no sharp cut-off; inactive = mostly below about 14%; note: read at 38.3 µM for the half of the compounds with a filed dose
Vaccinia mCherry – vaccinia inhibition (mCherry reporter); Potency, µM (highest dose often 36.5 µM), actives largely listed as inhibitors; Vaccinia virus mCherry reporter infection, fluorescence; AID 720579; 310,000 tested, 0.63% active; calls by dose curve; tested in A549 cells; note: nearly all actives have a fitted effect of over 35% in size
Vaccinia Venus – inhibitors of vaccinia virus (Venus reporter); 330,000 tested, 0.46% active; Vaccinia virus Venus reporter expression, fluorescence; Potency, µM (top dose mostly 36.5 µM), usual class: inhibitors; AID 720580; calls by dose curve; tested in A549 cells; note: nearly all actives have a fitted effect of over 30% in size
Each line names hits and unclear results; the compound was inactive in the other large screens.

CCOC(=O)c1ccc(NC(=O)c2cccc(S(=O)(=O)N3CCN(C(C)=O)CC3)c2)cc1	none
Fc1cc(Br)ccc1NC(=S)NCCc1ccccc1	Shiga inhibitor 139.1, CHX counter 46.1, Vaccinia Venus inconclusive
CCCCS(=O)(=O)N1CN(S(=O)(=O)CCCC)C2NC(=O)NC21 (stereo unspecified)	CHX counter 45 (no result: Vaccinia mCherry, Vaccinia Venus)
CC(=O)C1CCC2C3CC(O)C4=CC(=O)CCC4(C)C3C(=O)CC12C (stereo unspecified)	Marburg entry inh inconclusive (no result: Shiga inhibitor, CHX counter)
COc1ccc(-c2ccc(C3C(C#N)=C(N)Oc4n[nH]c(C)c43)o2)cc1 (stereo unspecified)	CHX counter 23.2 (no result: Vaccinia mCherry, Vaccinia Venus)
Cc1ccc(S(=O)(=O)N(C)C)cc1NC(=S)Nc1cccc2ccccc12	Vaccinia mCherry inconclusive
CC(C)[C@H](NC(=O)NCCc1ccccc1)C(=O)O	Marburg entry inh inconclusive (no result: Vaccinia mCherry)
O=c1c2ccccc2nc(-c2ccc(-c3ccccc3)cc2)n1-c1ccncc1	Marburg entry inh inconclusive, CHX counter 25.8
Cc1c(/C(O)=C2\C(=O)C(=O)N(CCN(C)C)C2c2ccco2)cnn1-c1ccccc1 (stereo unspecified)	Shiga inhibitor 67, CHX counter 30 (no result: Vaccinia mCherry, Vaccinia Venus)
Cc1ccc(NC(=O)Cc2noc3ccccc23)cc1	Lassa entry inh inconclusive, Marburg entry inh inconclusive, Shiga inhibitor 68, CHX counter 46 (no result: Vaccinia mCherry, Vaccinia Venus)
Nc1nc2nccc(-c3ccc(Cl)cc3)n2n1	Shiga inhibitor 41.7, CHX counter 43.8 (no result: Vaccinia mCherry)
COc1ccc(Nc2oc(COc3cccc(C)c3)nc2C#N)cc1	Lassa entry inh 11µM, Marburg entry inh inconclusive, Shiga inhibitor 76, CHX counter 60
CC1(C)COC(/C=C/c2ccc([N+](=O)[O-])cc2)=N1	Lassa entry inh inconclusive, Marburg entry inh inconclusive, Shiga inhibitor 84, CHX counter 56, Vaccinia mCherry inconclusive, Vaccinia Venus inconclusive
CC(C)(C)c1ccc(C(=O)NCCc2csc(-c3ccc(Cl)cc3)n2)cc1	none (no result: Marburg entry inh, Shiga inhibitor, CHX counter)
CCC(=O)N1CCN(c2nc3c(C)cccc3s2)CC1	none (no result: Marburg entry inh, Shiga inhibitor, CHX counter)
COc1ccc(Cn2cc(S(=O)(=O)c3ccc(C)cc3)c(=O)c3cc(F)ccc32)cc1	Marburg entry inh inconclusive (no result: Shiga inhibitor, CHX counter)
O=C(N/N=C/c1cccc(F)c1)NC1CCCCC1	CHX counter 19 (no result: Lassa entry inh, Vaccinia mCherry, Vaccinia Venus)
COc1ccc(N2CCN(CCC(O)c3ccc4ccccc4c3)CC2)cc1 (stereo unspecified)	none (no result: Lassa entry inh, Marburg entry inh, Vaccinia mCherry, Vaccinia Venus)
Cc1cc(OCc2cc(C(=O)N(C)C(C)c3ccccn3)no2)cc(C)c1Cl (stereo unspecified)	Shiga inhibitor 102, CHX counter 41 (no result: Lassa entry inh, Marburg entry inh, Vaccinia mCherry, Vaccinia Venus)
C/C(=N\Nc1nccnc1Cl)c1ccc(O)c(C)c1	Lassa entry inh inconclusive, Marburg entry inh inconclusive, CHX counter 28, Vaccinia mCherry inconclusive (no result: Shiga inhibitor)
Cc1ccc(N2CC(O)=C(c3ccccc3)C2=N)cc1	Marburg entry inh inconclusive, CHX counter 18
C=CCNc1nc(Nc2ccc([N+](=O)[O-])cc2)nc(N2CCCC2)n1	Marburg entry inh inconclusive, CHX counter 26.4
CCOCCCNC(=O)C(c1ccc(Cl)cc1)N(Cc1ccc2c(c1)OCO2)C(=O)c1ccc(NC(C)=O)cc1 (stereo unspecified)	Lassa entry inh inconclusive, Marburg entry inh inconclusive (no result: Shiga inhibitor, CHX counter)
CC(=O)c1ccc(N/C=C/C(=O)c2ccc(Br)cc2)cc1	Shiga inhibitor 22, CHX counter 11 (no result: Lassa entry inh, Marburg entry inh, Vaccinia mCherry, Vaccinia Venus)
COc1ccc(-c2csc(N)n2)cc1	Marburg entry inh inconclusive, Shiga inhibitor 58, CHX counter 37, Vaccinia mCherry 14µM, Vaccinia Venus inconclusive
Cc1ccc(C(=O)OCC(=O)Nc2ccc3c(c2)OCO3)o1	Marburg entry inh inconclusive (no result: Vaccinia mCherry, Vaccinia Venus)
O=C(c1ccco1)N1CCN(C(=S)Nc2ccccc2C(F)(F)F)CC1	Lassa entry inh inconclusive, Marburg entry inh inconclusive
Cc1ccc(NC(=O)CCN2CC(C)OC(C)C2)cc1C (stereo unspecified)	none (no result: Lassa entry inh, Marburg entry inh, Vaccinia mCherry, Vaccinia Venus)
N/C(=N\OC(=O)c1ccc([N+](=O)[O-])cc1)c1ccc(Br)cc1	none (no result: Shiga inhibitor)
O=C(Nc1cccnc1)OC1CCCC1	Marburg entry inh inconclusive, CHX counter 22
NC(=O)C(=O)NN=C1C2CC3CC(C2)CC1C3	Marburg entry inh inconclusive, CHX counter 8.0
CCCn1nnc(NC(=S)NC(=O)c2ccc(-c3ccc(Br)cc3)o2)n1	none (no result: Lassa entry inh, Marburg entry inh, Vaccinia mCherry, Vaccinia Venus)
O=C(Nc1nccs1)c1cc2sccc2n1Cc1ccc(F)cc1	Marburg entry inh inconclusive, CHX counter 17.7
Cc1cc(OCc2cc(C(=O)N(C)Cc3ccccn3)no2)cc(C)c1Cl	Lassa entry inh inconclusive, Shiga inhibitor 106, CHX counter 92
CCOc1ccc(N/C=C\C(=O)c2ccc3c(c2)OCO3)cc1	none (no result: Shiga inhibitor, CHX counter)
CCOc1ccccc1NC(=O)Cn1c(=O)n(-c2ccccc2)c(=O)c2c1c1cc(C)ccc1n2C	none (no result: Marburg entry inh, Shiga inhibitor, CHX counter)
O=C(Cc1ccccc1)OCC(=O)c1ccc(F)cc1	Lassa entry inh inconclusive (no result: Shiga inhibitor, CHX counter)
CCOC(NC(=O)c1ccccc1)C(NC(=O)c1ccccc1)OCC (stereo unspecified)	none (no result: Vaccinia mCherry, Vaccinia Venus)
CCOC(=O)c1c(N)sc(C(=O)Nc2ccccc2)c1C	Shiga inhibitor 73, CHX counter 26 (no result: Lassa entry inh, Marburg entry inh)
CCOC(=O)C1=CN(CCNC(=O)OC(C)(C)C)C(=O)NC1c1ccccc1 (stereo unspecified)	none (no result: Lassa entry inh, Shiga inhibitor, CHX counter, Vaccinia mCherry, Vaccinia Venus)
Cc1occc1C(=O)Nc1cc(C(C)(C)C)on1	Lassa entry inh inconclusive, Shiga inhibitor 70, CHX counter 29 (no result: Vaccinia mCherry, Vaccinia Venus)
COc1ccc(C(=O)N/N=C/C(C)c2ccccc2)cc1OC (stereo unspecified)	none
CCc1cc2c(=O)c(-c3cscn3)coc2cc1O	Lassa entry inh inconclusive, Marburg entry inh inconclusive, Shiga inhibitor 67, CHX counter 31 (no result: Vaccinia mCherry)
Cc1ccc(C)n1-c1nccc(-c2ccco2)n1	none
CC(=O)C1=NN(c2ccccc2)C(c2ccc3c(c2)OCO3)N1c1ccccc1 (stereo unspecified)	none (no result: Vaccinia mCherry, Vaccinia Venus)
O=C(C1COc2ccccc2O1)N1CCCC1 (stereo unspecified)	none (no result: Vaccinia mCherry, Vaccinia Venus)
Cc1ccc(CNC2=NCCS2)cc1	Marburg entry inh inconclusive, CHX counter 17
Cc1ccc2nc(NC(=O)COc3ccc(F)cc3)sc2c1	Lassa entry inh inconclusive (no result: Marburg entry inh, Shiga inhibitor, CHX counter)
COc1ccc(-c2cnc(N)nc2-c2ccc(OC)cc2)cc1	none (no result: Lassa entry inh, Marburg entry inh, Vaccinia mCherry, Vaccinia Venus)
CCOC(=O)C1(CC2CCCCO2)CCN(S(=O)(=O)c2ccc(C)s2)CC1 (stereo unspecified)	none
Cc1cc(-c2ccc(Cl)cc2)n2nc(N)nc2n1	none (no result: Vaccinia mCherry)
O=C(NNC(=S)Nc1ccc(Cl)cc1Cl)C1CC1	Marburg entry inh inconclusive, CHX counter 26.2
c1ccc2c(c1)CCN(C1=Nc3cccc4cccc1c34)C2	Lassa entry inh inconclusive, Marburg entry inh inconclusive, Shiga inhibitor 49, CHX counter 35
NC(=O)CSc1nc(C2CC2)nc2sc3c(c12)CCCC3	Shiga inhibitor 47, CHX counter 19 (no result: Lassa entry inh, Marburg entry inh)
CN(C(=O)C1CCN(S(=O)(=O)c2ccccc2[N+](=O)[O-])CC1)C1CCCCC1	Lassa entry inh inconclusive, Marburg entry inh inconclusive (no result: Shiga inhibitor, CHX counter)
C=CCn1cccc(C(=O)Nc2ccc(SC)cc2)c1=O	Shiga inhibitor 93, CHX counter 53 (no result: Lassa entry inh, Marburg entry inh, Vaccinia mCherry, Vaccinia Venus)
CC12CCC(=O)C=C1CCC1C2C(O)CC2(C)C(c3csc(N)n3)CCC12 (stereo unspecified)	Marburg entry inh 8.9µM (no result: Shiga inhibitor, CHX counter)
